Drawing on PubChem BioAssay AID1850 (Southern Research Specialized Biocontainment Screening …, 2009), this text covers inhibition for 90 compounds.

Screen size: about 310,000 compounds; about 1,000 (0.32%) were called active. These entries were drawn from the full list. Results with a measured potency or affinity are listed apart. A number with no mark means an inactive call. No rule for the calls is given here.

The nature of the assay: Inhibition of PhoP regulon, Salmonella typhi GFP reporter cells, confirmation, 4 h (AID 1850).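 Also: 0% = induced wells with vehicle and 100% = uninduced wells.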 The settings on record: Salmonella Typhi PhoP-promoter GFP reporter, fluorescence, at 50 µM, stronger effect = higher value.
On to `COc1cc(N)c(Cl)cc1C(=O)OCC(=O)N1CCCC1`, for which the inhibition – broadly, the relative decrease from the control value, in per cent – is -3.7%. Next, `CCC(=O)NC(=S)NNC(=O)c1ccc(O)cc1`: -2.12%. Turning to `C=CCNC(=S)NNC(=O)c1ccc(OCCC)cc1`, the inhibition was 0.33%. For the compound `CSc1ncccc1C(=O)N1CCCC(C(=O)c2ccc3ccccc3c2)C1` (stereo not given), the inhibition was 0.25%. For `Cc1cc(C(C)(C)C)ccc1OCCOCCN1CCCC1`, the inhibition was -9.74%. On to `CC(C)(C)c1ccc(OCCNCc2ccccc2)cc1`, for which the inhibition was 3.96%. On to `Cc1cc(C(C)(C)C)ccc1OCCN(C)C`, for which the inhibition was -2.78%. Consider `C[N+](C)(CCOc1ccccc1)Cc1ccccc1` (tested in a mixture with another compound), for which the inhibition was -4.3%. As for `N/C(=N/[N+](=O)[O-])N1CCN(C(=O)c2ccc(Cl)cc2)CC1`, the inhibition was 9.05%. For `O=C(NC1CCS(=O)(=O)C1)c1ccc(-c2ccc(Br)cc2)o1` (stereo not given), the inhibition is -6.5%. As to `O=C(NCCc1ccccc1Cl)c1ccc2nc3ccccc3c(=O)n2c1`, the inhibition was -1.95%.

In the case of `O=[N+]([O-])c1ccc(Sc2cccc3cccnc23)cc1`, the inhibition is -0.7%.

Regarding `CCOC(=O)COc1cc([N+](=O)[O-])cc2cccnc12`, the inhibition was 1.87%. On to `CC(C)N=C(N)N=C(N)Nc1ccc(Cl)cc1`, for which the inhibition was 28.9%. Take `NC(N)=NC(=S)Nc1ccc(Cl)cc1`: the inhibition is 18.1%. Turning to `COc1ccc(C(=O)N/C(=C\c2ccco2)C(=O)NC2CCS(=O)(=O)C2)cc1` (stereo not given), the inhibition was -6.19%. Next, `N#Cc1ccc(C(=O)Nc2nnc(-c3cccs3)o2)cc1`: 21.1%; `O=C(Nc1nnc(C2=COCCO2)o1)c1cccc(C(F)(F)F)c1`: -4.95%. Consider `O=C(Nc1nnc(-c2cccs2)o1)c1ccco1`, for which the inhibition is 9.01%. Turning to `O=C(Nc1nnc(-c2cccs2)s1)c1cccc(F)c1`, the inhibition was -2.5%. `CN(C)S(=O)(=O)c1ccc(C(=O)Nc2nnc(-c3cccs3)o2)cc1`: the inhibition was -4%.

On to `COc1cccc(C(=O)Nc2nnc(-c3cccs3)o2)c1`, for which the inhibition is 17.3%. Next, `Cc1cc(C(=O)COC(=O)c2nc3nccc(C)n3n2)c(C)n1CC1CCCO1` (stereo not given): -1.82%; `COCCn1c(CCC(=O)O)ccc1-c1cccs1`: 3.14%; `O=C(O)c1ccccc1-n1c(-c2ccccc2)cc2c1CCCC2=O`: -1.82%.

In the case of `CC(C)CC1Nc2ccc(C(=O)NCc3ccc4c(c3)OCO4)cc2NC1=O` (stereo not given), the inhibition was 1.92%. Turning to `Cc1nccn1Cc1ccccc1`, the inhibition is 9.82%.

Consider `COc1ccc(Cl)cc1NC(=S)NCCc1ccc(S(N)(=O)=O)cc1`, for which the inhibition was 1.57%. Consider `CN(Cc1ccccc1)C(=O)c1cccnc1`, for which the inhibition was -2.03%. As to `CCOC(=O)c1ccc(NC(=O)c2cn(-c3ccccc3)nc2-c2ccncc2)cc1`, the inhibition is 3.68%. Take `CN(C)[C@@H]1C(=O)C(C(N)=O)=C(O)[C@@]2(O)C(=O)C3=C(O)c4c(O)cccc4[C@@](C)(O)[C@H]3[C@H](O)[C@@H]12`: the inhibition was 5.02%. As to `CN(C)[C@@H]1C(=O)C(C(N)=O)=C(O)[C@@]2(O)C(=O)C3=C(O)c4c(O)cccc4[C@@](C)(O)[C@H]3C[C@@H]12`, the inhibition is -2.82%. In the case of `CN(C)[C@@H]1C(=O)C(C(=O)NCN2CCCC2)=C(O)[C@@]2(O)C(=O)C3=C(O)c4c(O)cccc4[C@@](C)(O)C3CC12` (stereo not given in full), the inhibition was -8.43%. With `CN(C)[C@@H]1C(=O)C(C(N)=O)=C(O)[C@@]2(O)C(=O)C3=C(O)c4c(O)ccc(Cl)c4[C@@](C)(O)[C@H]3C[C@@H]12`, the inhibition was 4.13%.

Take `COC(=O)C1=C(C)N(Cc2ccco2)C(=O)N[C@H]1c1ccccc1`: the inhibition is -5.63%. Next, `Cc1cccc(OCc2nnc(SCC(=O)c3ccccc3)o2)c1`: 5.39%. Next, `O=C(c1ccc(-n2cncn2)c([N+](=O)[O-])c1)N1CCN(S(=O)(=O)c2c(F)cccc2F)CC1`: -3.76%; `O=C(N/N=C/c1cccc(C(F)(F)F)c1)c1ccccc1O`: 1.04%; `O=C(Nc1ccccc1F)Oc1cccc(OC(=O)Nc2ccccc2F)c1`: 5.4%. Next, `CS(=O)(=O)Nc1ccc(C(=O)Nc2ccc(S(=O)(=O)N3CCCC3)cc2)cc1`: -7.4%; `O=C1Nc2ccc(S(=O)(=O)N3CCCC3)c3cccc1c23`: -4.45%; `CC(=O)c1ccc(N=Nc2ccc(N(C)C)cc2)cc1`: 6.87%. `CCN(CC(=O)NCCN1CCOCC1)S(=O)(=O)c1ccc(F)cc1`: the inhibition is 5.57%.

`C/C(=N\NC(=O)C(O)c1ccccc1)c1ccc(Cl)s1` (stereo not given): the inhibition was -5.86%. On to `CN(C)C(=S)NC(=O)c1cccc(Cl)c1`, for which the inhibition is -16.5%. On to `O=C(Nc1ccc(C(=O)O)cc1)/C(=C\C=C\c1ccccc1)NC(=O)c1cccc(Br)c1`, for which the inhibition is 9.6%. `Cc1cc(C)n(/N=C/c2c[nH]c3ccccc23)c(=O)c1`: the inhibition was 2.25%.

Consider `O=[N+]([O-])c1ccc(O)c(/C=N/n2cnnc2)c1`, for which the inhibition is 16.7%. On to `Cc1cc(C)n(/N=C/c2ccccc2O)c(=O)c1`, for which the inhibition was -10.2%. On to `Cc1cc(C)n(/N=C/c2cccc([N+](=O)[O-])c2)c(=O)c1`, for which the inhibition was -0.547%. Turning to `C/C1=C\CCC2C(/C=C(\C)CC1)OC(=O)C2CN1CCCCC1` (stereo not given), the inhibition is 5.15%.

With `CCOc1ccccc1NC(=O)C1CCN(S(=O)(=O)c2cccc3cccnc23)CC1`, the inhibition is 14.7%. Next, `CCOC(=O)c1nnn(-c2nonc2-n2cccc2)c1CN1CCCCC1`: -6.4%; `O=C(O)/C=C/c1ccccc1Oc1ccc(Cl)cc1Cl`: 4.42%; `Nc1cc(C(=O)O)c(Oc2ccc(Cl)cc2Cl)cc1C(=O)O`: -3.01%. Turning to `COc1cc(C)ccc1NC(=O)c1ccc(S(=O)(=O)N2CCOCC2)cc1`, the inhibition is -3.12%. Take `c1ccc(C(c2ccccc2)N2CCN(Cc3nc(-c4cnccn4)no3)CC2)cc1`: the inhibition is -8.94%. Turning to `O=c1c([N+](=O)[O-])c(N2CCCCCC2)c2ccccc2n1-c1ccccc1`, the inhibition is 4.43%. With `CCn1cc(C(=O)O)c(=O)c2cc(F)c(N3CCN(S(=O)(=O)c4ccc(NC(=O)OC)cc4)CC3)cc21`, the inhibition is 3.45%. Take `CCn1cc(C(=O)O)c(=O)c2cc(F)c(N3CCN(S(=O)(=O)c4ccc(Br)cc4)CC3)cc21`: the inhibition is 2.97%. As to `CCn1cc(C(=O)O)c(=O)c2cc(F)c(N3CCN(C(=S)NC(=O)c4ccc(OC)cc4)CC3)cc21`, the inhibition is -3.45%.

For the compound `O=C(O)c1cc(CN2CCOCC2)oc1-c1ccccc1`, the inhibition is 2.28%. Next, `Cc1ccc(C(=O)C(C)OC(=O)Cn2cnc3c2c(=O)n(C)c(=O)n3C)cc1` (stereo not given): 2.25%; `COc1cc(CNc2cccc(C(=O)O)c2)cc(Br)c1OCC(=O)NC(C)(C)C`: -9.24%.

Consider `COC(=O)c1cc(CN2CCN(c3ccccc3C)CC2)ccc1O`, for which the inhibition is -3.53%. In the case of `Cc1ccc(-c2cc(=O)c3ccccc3[nH]2)cc1`, the inhibition was 10.7%. With `COc1ccc(Cc2nc3ccccc3n2CC(=O)N/N=C/c2ccc(C)cc2O)cc1OC`, the inhibition was -7.1%. On to `C/C(=N\NC(=S)NCc1ccccc1)c1ccc(Cl)s1`, for which the inhibition is 9%. On to `Cc1cc(C)n(-c2nncn2/N=C/c2ccccc2F)n1`, for which the inhibition is -6.07%. As for `O=C(Nc1ccccc1C(=O)N1CCOCC1)C1CC(=O)N(C2CCCC2)C1` (stereo not given), the inhibition is -0.19%. Turning to `COc1ccc([N+](=O)[O-])cc1C(=O)NCCOc1ccc(Cl)cc1`, the inhibition was -0.6%. On to `CC(NCC(O)COC1CCC(C(C)(C)C)CC1)c1ccccc1` (stereo not given), for which the inhibition is 0.36%.

On to `COc1ccc(C2/C=C\CN(Cc3ccncc3)CC(=O)N2Cc2ccc(F)cc2)cc1` (stereo not given), for which the inhibition was -5.33%. Turning to `COc1ccc(Cl)cc1C(=O)NCC(C)C`, the inhibition is -5.89%.

As for `O=C(CCC(=O)N1CCCCC1)Nc1nnc(C2CCCCC2)s1`, the inhibition is 8.14%. Take `CCCN1C(=O)/C(=C/c2cc(C)n(C)c2C)SC1=Nc1ccc(OC)cc1`: the inhibition was 0.64%. For the compound `CNC(=O)CC1C(=O)N(c2ccc(Cl)cc2)C(=S)N1CCc1ccc(OC)c(OC)c1` (stereo not given), the inhibition was -0.64%. Turning to `O=C(NC1CCCC1)c1ccc(S(=O)(=O)N2CCOCC2)cc1`, the inhibition is -6.82%.

As for `CCCCSCc1nc2ccccn2c1Br`, the inhibition is 0.1%.

In the case of `CCn1cc(C(=O)O)c(=O)c2cc(F)c(N3CCN(C(=S)NC(=O)c4ccc(F)c(F)c4)CC3)cc21`, the inhibition is 1.24%. On to `CCn1cc(C(=O)O)c(=O)c2cnc(N3CCN(C(=S)NC(=O)c4ccc(Br)cc4)CC3)nc21`, for which the inhibition was 5.97%. Turning to `CC(=O)N1CCN(c2cc3c(cc2F)c(=O)c(C(=O)O)cn3C2CC2)CC1`, the inhibition was 0.5%. Next, `CCn1cc(C(=O)O)c(=O)c2cc(F)c(N3CCN(S(=O)(=O)c4ccc5c(c4)OCCO5)CC3)cc21`: 9.21%.

As for `CCCOc1ccc(C(=O)NC(=S)N2CCN(c3cc4c(cc3F)c(=O)c(C(=O)O)cn4CC)CC2)cc1`, the inhibition is 15.1%. Take `CCn1cc(C(=O)O)c(=O)c2cc(F)c(N3CCN(C(=S)NC(=O)c4ccc(F)cc4)CC3)cc21`: the inhibition is 9.94%. Turning to `COc1ccc(NC(=O)C2CCCN(S(=O)(=O)c3ccccc3)C2)c(OC)c1` (stereo not given), the inhibition was 0.45%.

Take `O=C1C2CCCN2C(c2cccnc2)N1c1nccs1` (stereo not given): the inhibition was 0.12%. For `CCOc1cc(C(=O)Nc2nnc(S(=O)(=O)N3CCOCC3)s2)cc(OCC)c1OCC`, the inhibition is -12.6%. On to `CCc1ccc(NC(=O)COC(=O)/C(=C/c2ccccc2OC)c2ccccc2)cc1`, for which the inhibition was -5.82%. Regarding `CCn1c(C)nnc1SCC(=O)Nc1ccc2c(c1)OCCO2`, the inhibition was 11.2%.
